Measurements published in PubChem BioAssay AID1159580 (chemical genetic matrix, 2015).
Several values for one entry are separate records, joined by “and”; a condition that tells them apart may be missing. Equal entries are not always repeated. About 2,000 (36%) of roughly 5,500 compounds were called active. Another 18% or so got no clear call; they are omitted. Cut-off read from the data, not from the text of the source: active = normalized growth mostly below about 0.91 (no sharp cut-off); inconclusive = no clear call, values can overlap the other calls; inactive = mostly above about 0.92. Some of the results follow.

Assay: chemical genetic growth profiling, strain panel (AID 1159580);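 note: tested at 20 µM; growth read once vehicle control cultures reached saturation at 30 °C; 1 = growth at the plate median or of vehicle wells; lower values mean less growth of the strain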
Conditions: S. cerevisiae deletion strains, growth OD

Measured: normalized growth

CCCSc1ccc2nc(NC(=O)OC)[nH]c2c1
inactive: locus YAL013W, strain DEP1, active compounds read low 0.995 | locus YAL021C, strain ccr4, active compounds read low 1.01 | locus YAL026C, strain drs2, active compounds read low 1.01 | locus YAL030W, strain snc1, active compounds read low 1 | locus YBL061C, strain skt5, active compounds read low 1.01 | locus YBR009C, strain hhf1, active compounds read low 1.01 | locus YBR023C, strain chs3, active compounds read low 1.01 | locus YBR171W, strain sec66, active compounds read low 1.02 | locus YBR229C, strain ROT2, active compounds read low 0.992 | locus YBR231C, strain swc5, active compounds read low 0.922 | locus YBR279W, strain paf1, active compounds read low 1.01 | locus YCL011C, strain gbp2, active compounds read low 1.01 | locus YCL016C, strain dcc1, active compounds read low 1.01 | locus YCL061C, strain MRC1, active compounds read low 1.01 | locus YCL069W, strain vba3, active compounds read low 1.01 | locus YCR088W, strain abp1, active compounds read low 1.01 | locus YDL005C, strain med2, active compounds read low 1.03 | locus YDL035C, strain GPR1, active compounds read low 0.99 | locus YDL040C, strain nat1, active compounds read low 1.01 | locus YDL074C, strain BRE1, active compounds read low 0.866 | locus YDL101C, strain DUN1, active compounds read low 0.993 | locus YDL134C, strain PPH21, active compounds read low 1.01 | locus YDL185W, strain tfp1, active compounds read low 0.93 | locus YDL192W, strain arf1, active compounds read low 0.971 | locus YDR001C, strain nth1, active compounds read low 1.01 | locus YDR069C, strain doa4, active compounds read low 0.998 | locus YDR101C, strain arx1, active compounds read low 0.961 | locus YDR137W, strain rgp1, active compounds read low 0.862 | locus YDR150W, strain NUM1, active compounds read low 0.977 | locus YDR159W, strain sac3, active compounds read low 1.04 | locus YDR162C, strain NBP2, active compounds read low 0.993 | locus YDR297W, strain sur2, active compounds read low 1.01 | locus YDR318W, strain mcm21, active compounds read low 0.956 | locus YDR334W, strain swr1, active compounds read low 0.962 | locus YDR335W, strain msn5, active compounds read low 1.02 | locus YDR388W, active compounds read low 0.969 | locus YDR392W, strain spt3, active compounds read low 0.967 | locus YDR502C, strain sam2, active compounds read low 0.966 | locus YEL037C, strain rad23, active compounds read low 1 | locus YEL061C, strain CIN8 (second series), active compounds read low 1.01 | locus YEL061C, strain CIN8, active compounds read low 0.997 | locus YER015W, strain faa2, active compounds read low 1 | locus YER016W, strain bim1, active compounds read low 1.01 | locus YER110C, active compounds read low 0.976 | locus YER111C, strain swi4, active compounds read low 1.02 | locus YER155C, strain BEM2 (second series), active compounds read low 0.999 | locus YER155C, strain BEM2, active compounds read low 0.991 | locus YER167W, strain BCK2, active compounds read low 0.988 | locus YFR010W, strain ubp6, active compounds read low 1.02 | locus YGL078C, strain dbp3, active compounds read low 0.955 | locus YGL086W, strain mad1, active compounds read low 0.974 | locus YGL167C, strain pmr1, active compounds read low 1.02 | locus YGL173C, strain kem1, active compounds read low 1.02 | locus YGL227W, strain vid30, active compounds read low 1 | locus YGL240W, strain doc1, active compounds read low 1.01 | locus YGL248W, strain PDE1, active compounds read low 0.996 | locus YGL253W, strain hxk2, active compounds read low 1.01 | locus YGR135W, strain pre9, active compounds read low 0.944 | locus YGR229C, strain SMI1, active compounds read low 0.968 | locus YGR252W, strain gcn5, active compounds read low 1.16 | locus YHR013C, strain ard1, active compounds read low 1.01 | locus YHR027C, strain rpn1, active compounds read low 1.01 | locus YHR030C, strain SLT2, active compounds read low 0.99 and 0.897 | locus YHR079C, strain IRE1 (second series), active compounds read low 0.942 | locus YHR079C, strain IRE1, active compounds read low 0.933 | locus YHR094C, strain hxt1, active compounds read low 0.965 | locus YHR129C, strain ARP1, active compounds read low 0.983 | locus YHR142W, strain chs7, active compounds read low 1.01 | locus YHR200W, strain rpn10, active compounds read low 0.951 | locus YIL066C, strain RNR3, active compounds read low 0.98 | locus YIL073C, strain SPO22, active compounds read low 0.894 | locus YIL125W, strain kgd1, active compounds read low 0.98 | locus YIR030C, strain dcg1, active compounds read low 0.983 | locus YJL092W, strain hpr5, active compounds read low 1 | locus YJL095W, strain BCK1 (second series), active compounds read low 1.01 | locus YJL095W, strain BCK1, active compounds read low 0.95 and 0.922 | locus YJL115W, strain asf1, active compounds read low 1.02 | locus YJL129C, strain trk1, active compounds read low 1.01 | locus YJL134W, strain LCB3, active compounds read low 0.992 | locus YJL154C, strain vps35, active compounds read low 1 | locus YJL164C, strain tpk1, active compounds read low 1.01 | locus YJL166W, strain qcr8, active compounds read low 1 | locus YJL168C, strain set2, active compounds read low 0.969 | locus YJL187C, strain SWE1 (second series), active compounds read low 0.963 | locus YJL187C, strain SWE1, active compounds read low 1 | locus YJR043C, strain POL32, active compounds read low 0.967 | locus YJR066W, strain TOR1, active compounds read low 0.909
active: locus YBR021W, strain FUR4, active compounds read low 1.2 [resistant] | locus YCL029C, strain bik1, active compounds read low 0.82 | locus YDR195W, strain ref2 1.15 [resistant] | locus YEL003W, strain gim4, active compounds read low 0.446 | locus YGR078C, strain PAC10, active compounds read low 0.11
